Assay results as given in PubChem BioAssay AID1159580 (chemical genetic matrix, 2015).
Several values for one entry are separate records, joined by “and”; a condition that tells them apart may be missing. Equal values may be shown once. Out of some 5,500 compounds screened, about 2,000 (36%) were called active. About 18% were inconclusive and are not listed. No stated cut-off is given here; in the data, active means normalized growth mostly below about 0.91 (no sharp cut-off); inconclusive means no clear call, values can overlap the other calls; inactive means mostly above about 0.92. This is one part of the list.

Assay: chemical genetic growth profiling, strain panel (AID 1159580);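 further: tested at 20 µM; growth read once vehicle control cultures reached saturation at 30 °C; 1 = growth at the plate median or of vehicle wells; lower values mean less growth of the strain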
Conditions: S. cerevisiae deletion strains, growth OD

Measured: normalized growth

Nc1ncnc2c1ncn2[C@@H]1O[C@H](CO)[C@@H](O)[C@@H]1O
inactive: locus YAL013W, strain DEP1, hits give low values 1.01 | locus YAL021C, strain ccr4, hits give low values 1 | locus YAL026C, strain drs2, hits give low values 1.01 | locus YAL030W, strain snc1, hits give low values 1.01 | locus YBL061C, strain skt5, hits give low values 1.01 | locus YBR009C, strain hhf1, hits give low values 1.01 | locus YBR021W, strain FUR4, hits give low values 1 | locus YBR023C, strain chs3, hits give low values 1.01 | locus YBR171W, strain sec66, hits give low values 1.02 | locus YBR229C, strain ROT2, hits give low values 1.01 | locus YBR231C, strain swc5, hits give low values 0.997 | locus YBR279W, strain paf1, hits give low values 1.01 | locus YCL011C, strain gbp2, hits give low values 1.01 | locus YCL016C, strain dcc1, hits give low values 1 | locus YCL029C, strain bik1, hits give low values 1.05 | locus YCL061C, strain MRC1, hits give low values 1.01 | locus YCL069W, strain vba3, hits give low values 1.02 | locus YCR088W, strain abp1, hits give low values 1.01 | locus YDL005C, strain med2, hits give low values 1.02 | locus YDL035C, strain GPR1, hits give low values 1.01 | locus YDL040C, strain nat1, hits give low values 1.01 | locus YDL074C, strain BRE1, hits give low values 1.01 | locus YDL101C, strain DUN1, hits give low values 1.01 | locus YDL134C, strain PPH21, hits give low values 1.01 | locus YDL185W, strain tfp1, hits give low values 1.02 | locus YDL192W, strain arf1, hits give low values 1.03 | locus YDR001C, strain nth1, hits give low values 1.01 | locus YDR069C, strain doa4, hits give low values 1.01 | locus YDR101C, strain arx1, hits give low values 1.03 | locus YDR137W, strain rgp1, hits give low values 1.03 | locus YDR150W, strain NUM1, hits give low values 1.01 | locus YDR159W, strain sac3, hits give low values 1.01 | locus YDR162C, strain NBP2, hits give low values 1.01 | locus YDR195W, strain ref2 1.02 | locus YDR297W, strain sur2, hits give low values 1.01 | locus YDR318W, strain mcm21, hits give low values 1.04 | locus YDR334W, strain swr1, hits give low values 1.01 | locus YDR335W, strain msn5, hits give low values 1 | locus YDR388W, hits give low values 1.02 | locus YDR392W, strain spt3, hits give low values 0.986 | locus YDR502C, strain sam2, hits give low values 1.03 | locus YEL003W, strain gim4, hits give low values 1.02 | locus YEL037C, strain rad23, hits give low values 1.01 | locus YEL061C, strain CIN8 (second series), hits give low values 1.02 | locus YEL061C, strain CIN8, hits give low values 1.01 | locus YER015W, strain faa2, hits give low values 1.01 | locus YER016W, strain bim1, hits give low values 1.01 | locus YER110C, hits give low values 1.04 | locus YER111C, strain swi4, hits give low values 1.01 | locus YER155C, strain BEM2 (second series), hits give low values 1.02 | locus YER155C, strain BEM2, hits give low values 1 | locus YER167W, strain BCK2, hits give low values 1.01 | locus YFR010W, strain ubp6, hits give low values 1.02 | locus YGL078C, strain dbp3, hits give low values 1.02 | locus YGL086W, strain mad1, hits give low values 1.01 | locus YGL167C, strain pmr1, hits give low values 1.02 | locus YGL173C, strain kem1, hits give low values 1.01 | locus YGL227W, strain vid30, hits give low values 1.01 | locus YGL240W, strain doc1, hits give low values 1.02 | locus YGL248W, strain PDE1, hits give low values 1.01 | locus YGL253W, strain hxk2, hits give low values 1.02 | locus YGR078C, strain PAC10, hits give low values 1.01 | locus YGR135W, strain pre9, hits give low values 1.03 | locus YGR229C, strain SMI1, hits give low values 1.01 | locus YGR252W, strain gcn5, hits give low values 1.06 | locus YHR013C, strain ard1, hits give low values 1.03 | locus YHR027C, strain rpn1, hits give low values 1.01 | locus YHR030C, strain SLT2, hits give low values 1.01 and 0.991 | locus YHR079C, strain IRE1 (second series), hits give low values 1.02 | locus YHR079C, strain IRE1, hits give low values 0.995 | locus YHR094C, strain hxt1, hits give low values 1.02 | locus YHR129C, strain ARP1, hits give low values 1 | locus YHR142W, strain chs7, hits give low values 1.03 | locus YHR200W, strain rpn10, hits give low values 1.03 | locus YIL066C, strain RNR3, hits give low values 1.01 | locus YIL073C, strain SPO22, hits give low values 1.08 | locus YIL125W, strain kgd1, hits give low values 1.02 | locus YIR030C, strain dcg1, hits give low values 1.03 | locus YJL092W, strain hpr5, hits give low values 1.01 | locus YJL095W, strain BCK1 (second series), hits give low values 1.01 | locus YJL095W, strain BCK1, hits give low values 1.03 and 0.999 | locus YJL115W, strain asf1, hits give low values 1.01 | locus YJL129C, strain trk1, hits give low values 1.01 | locus YJL134W, strain LCB3, hits give low values 1.01 | locus YJL154C, strain vps35, hits give low values 1.02 | locus YJL164C, strain tpk1, hits give low values 1.03 | locus YJL166W, strain qcr8, hits give low values 1.01 | locus YJL168C, strain set2, hits give low values 1.03 | locus YJL187C, strain SWE1 (second series), hits give low values 1.02 | locus YJL187C, strain SWE1, hits give low values 1.01 | locus YJR043C, strain POL32, hits give low values 1.02 | locus YJR066W, strain TOR1, hits give low values 0.943
